Data reported in PubChem BioAssay (NCI).
The panel holds about 83,000 compounds, 20% with a hit somewhere; the sample as a whole holds those more often.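 Single-concentration screen, 48 h exposure, 96-well plates. Endpoint: percent growth. Below 10 = active.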 Values without a mark were called inactive. The source made the active and inactive calls.

The compounds below were run on HL-60(TB) leukemia (assay: NCI-60 one-dose screen, 48 h (100 = growth as untreated, 0 = no growth, -100 = all killed)). Conditions: 10 µM unless noted.

| Compound | growth |
| --- | --- |
| CNCCCNCCCN1C(=O)c2ccc3c4c(ccc(c24)C1=O)C(=O)N(CCCNCc1ccccc1OC)C3=O | -38.1% (active) |
| COc1ccc(-c2cc(Cc3cccs3)c(=O)n(Cn3ccc4ccccc43)n2)cc1 | 98.4% |
| CC1COCC(C)N1C1=C(Cl)C(=O)c2ccccc2C1=O (stereo not given) | -19.5% (active) |
| CCCCCCCCCCC[C@@H](C[C@H]1OC(=O)[C@H]1CCCCCC)OC(=O)[C@@H](CC(C)C)NC=O | -3.28% (active) |
| O=[N+]([O-])c1cccc(-c2nc(-c3ccc(Cl)cc3Cl)cn2-c2ccccc2)c1 | 35.3% |
| COC1=CC(=O)OC(c2ccc(OC)cc2)C1 (stereo not given) | 78.3% |
| CCn1cc(C(=O)NN=C2CCCC2)c(=O)c2ccc(C)nc21 | 98.8% |
| CC(C)(C)c1ccc(O)c(C2CCCCC2)c1 | 67.4% |
| Cc1ccc(-c2cc(C(=O)Nc3ccc(S(=O)(=O)N4CCCCC4)cc3)[nH]n2)c(O)c1 | 48.7% |
| O=C(CCN1CCCC1)Nc1ccc2c(Nc3ccc(F)cc3)c3ccccc3nc2c1 | -54.9% (active) |
| O=C1Nc2ccccc2/C1=C/c1c[nH]c2ccccc12 | 102% |
| O=C(Cc1ccc(F)c(Cl)c1)Nc1cc(C2(C(F)(F)F)CC2)nn1Cc1ccccc1 | 100% |
| COc1ccc(/C=C\c2cc(OC)c(OC)c(OC)c2)cc1OCC(=O)Nc1ccc2nc(C)sc2c1 | -5.19% (active) |
| CC(=O)Nc1cscc1NC(C)=O | 96.7% |
| CC1=C[C@H]2c3c(c(O)c(O)c4oc5cc(O)ccc5c(=O)c34)[C@H](c3cc(O)c(O)c4oc5cc(O)ccc5c(=O)c34)[C@H]2C(C)(C)C1 | 17.8% |
| O=C(NS(=O)(=O)c1ccccc1)n1cc(-c2ccncc2)c(-c2ccc(Cl)c(O)c2)n1 | 94% |
| Cc1c2c[n+](C(C)C)ccc2c(C)c2c1[nH]c1ccccc12 | 14.4% |
| CCCN1CCN(c2ccc3nc(-c4ccc5nc(-c6ccc(OCC)cc6)[nH]c5c4)[nH]c3c2)CC1 | 16.9% |
| Cc1ccc(-c2csc(NC(=O)CSc3nc(-c4ccccc4)cc(=O)[nH]3)n2)cc1 | 49.4% |
| Cc1cc(C)nc(SCC(=O)Nc2cccc(N=Cc3ccccc3O)c2)n1 | 96.6% |
| S=C(c1ccc2c(c1)OCO2)N1CCN(c2ccccc2Cl)CC1 | 87.6% |
| Cn1cc(-c2ccc3cc(-c4ccc(CC(=O)Nc5cc(C(C)(C)C)nn5C)cc4)cnc3c2)cn1 | 25.2% |
| COc1ccc2nc(NC(=O)c3cccnc3Nc3ccc(S(N)(=O)=O)cc3)sc2c1 | 54.5% |
| COc1ccc(-c2nc(SCC(C)C)nc(N/N=C(/C)c3ccc(OC)c(OC)c3)c2C#N)cc1 | 89.4% |
| COc1cc(OC)c2cc(C(=O)c3ccc(C#N)cc3)c(=O)oc2c1 | 97.4% |
